# In PubChem BioAssay (Tox21):
# Records with an inconclusive call do not appear. Entries that show only a call come without a potency. Active and inactive are the calls of the source. Calls come from the whole dose curve; as a rule, active = well fitted inhibition curve with a large enough effect in the repeat runs; inconclusive = weak or mixed curves, or effect the other way; inactive = no such curve, though single readings can be large or run the other way.
# Target: Androgen receptor (Homo sapiens) (UniProt P10275)
# Assay: qHTS assay to identify small molecule antagonists of the androgen receptor (AR) signaling pathway using the MDA cell line (AID 743042; note: nearly all actives have a fitted effect of over 55% in size)
# Settings: MDA-kb2 AR-luc, MMTV luciferase, R1881 antagonist, 16 h; series mostly up to 70.3 µM
# In short: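 MDA-kb2 cells (human breast carcinoma, stably carrying an MMTV-luciferase reporter responsive to AR and GR) were plated at 3,000 cells/well and preincubated 5 hr at 37C, then given compound plus R1881 agonist for 16 h. ONE-Glo luminescence was read.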
# Potency is the fitted concentration of half-maximal effect.
# Chain of Androgen receptor (Homo sapiens) (P10275 whole entry, looked up): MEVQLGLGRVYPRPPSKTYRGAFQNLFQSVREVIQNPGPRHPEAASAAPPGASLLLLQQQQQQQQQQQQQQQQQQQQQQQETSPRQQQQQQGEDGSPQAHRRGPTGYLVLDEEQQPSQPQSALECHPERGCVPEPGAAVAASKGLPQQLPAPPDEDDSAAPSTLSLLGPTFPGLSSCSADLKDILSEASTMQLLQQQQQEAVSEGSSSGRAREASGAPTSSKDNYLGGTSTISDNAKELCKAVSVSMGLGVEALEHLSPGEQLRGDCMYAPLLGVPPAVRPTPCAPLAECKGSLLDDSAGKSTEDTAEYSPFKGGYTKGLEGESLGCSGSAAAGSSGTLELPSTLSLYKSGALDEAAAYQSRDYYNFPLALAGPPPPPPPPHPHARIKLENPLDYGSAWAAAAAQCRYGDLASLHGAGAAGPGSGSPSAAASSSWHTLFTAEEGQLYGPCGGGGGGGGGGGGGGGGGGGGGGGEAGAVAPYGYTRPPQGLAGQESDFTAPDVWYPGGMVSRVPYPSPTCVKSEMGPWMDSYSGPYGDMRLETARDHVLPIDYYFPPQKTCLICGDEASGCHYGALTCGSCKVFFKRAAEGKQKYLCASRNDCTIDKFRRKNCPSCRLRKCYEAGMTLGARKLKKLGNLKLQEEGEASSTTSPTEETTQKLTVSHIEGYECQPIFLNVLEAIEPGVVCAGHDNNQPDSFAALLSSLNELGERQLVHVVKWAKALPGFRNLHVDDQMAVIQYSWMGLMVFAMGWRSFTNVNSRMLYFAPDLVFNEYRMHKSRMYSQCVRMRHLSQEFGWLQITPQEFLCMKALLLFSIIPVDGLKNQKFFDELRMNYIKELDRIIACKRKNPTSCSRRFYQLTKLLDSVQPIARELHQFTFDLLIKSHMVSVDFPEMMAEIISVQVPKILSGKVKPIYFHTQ
row,SMILES,Potency
1,COc1cc(C(=O)OCCCN2CCCN(CCCOC(=O)c3cc(OC)c(OC)c(OC)c3)CC2)cc(OC)c1OC,inactive
2,COC(=O)C1=C(C)NC(COC(N)=O)=C(C(=O)OC(C)C)C1c1cccc(Cl)c1Cl (centres undefined),inactive
3,OC(CN1CCC(Cc2ccc(F)cc2)CC1)c1ccc(Cl)cc1 (centres undefined),inactive
4,c1ccc(-c2ccccn2)nc1,inactive
5,O=S(c1cc(Cl)cc(Cl)c1O)c1cc(Cl)cc(Cl)c1O,inactive
6,O=[N+]([O-])c1ccc(NCCO)c(OCCO)c1,inactive
7,CCC(=O)O[C@]1(C(=O)CCl)[C@@H](C)C[C@H]2[C@@H]3CCC4=CC(=O)C=C[C@]4(C)[C@@]3(F)[C@@H](O)C[C@@]21C,inactive
8,CCCCC(=O)OCC(=O)[C@H]1[C@H](C)C[C@H]2[C@@H]3C[C@H](F)C4=CC(=O)C=C[C@]4(C)[C@@]3(F)[C@@H](O)C[C@@]21C,inactive
9,O=C(O)C1(C(=O)Nc2ccc(Cl)cc2Cl)CC1,inactive
10,O=C(c1ccc(F)cc1)C1CCN(CCn2c(=S)[nH]c3ccccc3c2=O)CC1,inactive
11,CN1CCC(=C2c3ccccc3Sc3ccccc32)CC1,29.8 µM (active)
12,Nc1cccc([N+](=O)[O-])c1,inactive
13,CC(=O)OC[C@H]1O[C@@H](n2ncc(=O)[nH]c2=O)[C@H](OC(C)=O)[C@@H]1OC(C)=O,inactive
14,C=C1C(=C/C=C2\CCC[C@]3(C)[C@@H]([C@H](C)/C=C/[C@@H](O)C4CC4)CC[C@@H]23)C[C@@H](O)C[C@@H]1O,26.6 µM (active)
